Where “and” joins values, the source holds several entries; their conditions need not be identical. Equal values may be shown once. Calls of active or inactive are those of the source.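 The calls were made as follows, unless noted: active = thallium flux through the channel raised or lowered by more than 3 SD from vehicle-only wells, actives on both sides; inactive = the rest.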
Tests used:
[1] = P. berghei load reduction in hepatocytes – cell-based, HepG2, luciferase luminescence, HepG2 viability, primary screen (AID 624349; in the data active = parasite load remaining mostly below about 12%, no sharp cut-off; inactive = mostly above about 10%;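 also: 100% = mean of DMSO negative control wells on the same plate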); details: P. berghei liver stage in HepG2, luciferase luminescence, concentration not given here; parasite load remaining: stronger effect = lower value; viability: measured here: HepG2 viability without parasites
[2] = signal quenchers or enhancers, Cy5 substrate/SSB – biochemical, NIH Clinical Collection, E. coli SSB, artefact control for HCV NS3 helicase inhibitor project (AID 743268; call rule not given here); details: Cy5-oligo bound E. coli SSB, fluorescence interference
[3] = tested on: Hepatitis C virus NS3 helicase; test: blockers of NS3h binding to DNA – biochemical, fluorescence polarization, NIH Clinical Collection, primary screen (AID 743270; call rule not given here); details: NS3 helicase binding to Cy5-dT15 DNA, stronger effect = higher value, concentration not given here
[4] = target: Single-stranded DNA-binding protein (Escherichia coli (strain K12)) (UniProt P0AGE0); test: SSB-ssDNA binding inhibitors – biochemical, fluorescence polarization, NIH Clinical Collection, counter-screen for HCV NS3 helicase inhibitor project (AID 743271; in the data active = inhibition above about 28%); details: E. coli SSB-DNA binding, stronger effect = higher value, concentration not given here
[5] = compounds distorting NS3 helicase fluorescence signal – biochemical, NIH Clinical Collection, artefact control for HCV NS3 helicase inhibitor project (AID 743272; call rule not given here;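 also: HCV NS3 helicase with a Cy5 labelled single stranded DNA probe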); details: fluorescence interference counterscreen, HCV NS3 helicase assay; stronger effect = lower value
[6] = target: 6-phosphogluconate dehydrogenase, decarboxylating (Homo sapiens) (UniProt P52209); test: inhibition of human phosphogluconate dehydrogenase – biochemical, recombinant enzyme, NADPH absorbance, primary screen (AID 1159550;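 active = at least 20% inhibition of 6-phosphogluconate dehydrogenase activity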); details: recombinant 6PGD, NADPH absorbance 341 nm; at 10 µM; stronger effect = higher value
[7] = modulation of C. elegans fzo-1 (AID 1259413; call rule not given here;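 also: fzo-1 mutant C. elegans worms in liquid wells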); details: C. elegans fzo-1 modulator screen, mean read-out; stronger effect = higher value
[8] = viability loss with induced miR-34 in A549 – imaging, A549 dox-inducible miR-34, nuclei and caspase counts, primary screen (AID 1347080;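 active = compounds whose cell count with miR-34 switched on is under 0.7 times the count with it off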); details: A549 miR-34 inducible, Hoechst nuclei count, 48 h
[9] = target: Mitogen-activated protein kinase 7 (Homo sapiens) (UniProt Q13164); test: Gal4-ERK5 driven luciferase induction – cell-based, HTS, primary screen (AID 1508626;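 active = luciferase signal above three times the same-plate solvent-only control wells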;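 also: luciferase driven by Gal4-ERK5 fusion binding five Gal4 sites before minimal TATA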); details: HeLa Gal4-ERK5 transactivation, 18 h, at 5 µM, stronger effect = higher value
[10] = galactose survival enhancers in mitochondrial complex I cybrids – cell-based, galactose medium, ATP luminescence, primary screen (AID 1645843;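 active = z-score of at least 1.8 in each of two replicates, scored against plate mean and spread of sample wells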;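 also: positive z means more ATP and so rescue of galactose-driven cybrid death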); details: complex I mutant cybrid cells, 72 h, stronger effect = higher value
F380Y = test: BK channel mutant inhibitors and activators – cell-based, U2OS BacMam, thallium flux, beta subunits, selectivity assay, profiling panel (AID 1259406); details: U2OS BacMam BK variants, at 30 µM;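 also: initial slope of Thallos dye fluorescence rise after thallium is added; log ratio against the mean of 0.3% DMSO vehicle wells on the same plate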
F380Y/beta1 = test: as above; details: U2OS BacMam BK variants, at 30 µM
F380Y/beta2Delta = test: as above; details: U2OS BacMam BK variants, at 30 µM
[11] = target: Calcium-activated potassium channel subunit alpha-1 (Homo sapiens) + Leucine-rich repeat-containing protein 26 (Homo sapiens) (UniProt Q12791+Q2I0M4); test: as above; details: U2OS BacMam BK variants, F380Y/Slo1WT/gamma1, at 30 µM
R275C = test: as above; details: U2OS BacMam BK variants, at 30 µM
R275C/beta1 = test: as above; details: U2OS BacMam BK variants, at 30 µM
R275C/beta2Delta = test: as above; details: U2OS BacMam BK variants, at 30 µM
[12] = EMT-state selective cytotoxicity in co-culture – imaging, PC-3E GFP, TEM4-18 mCherry, primary screen (AID 1345086;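 active = compounds killing one labelled cell type while sparing the other, by normalised counts and ratio limits, not self-fluorescent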;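 as to all read-outs here: cells exposed to compound for 72 h before imaging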;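 as to red/green cell ratio (normalised): normalised mesenchymal count divided by normalised epithelial count so high means epithelial killing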); details: PC-3E GFP / TEM4-18 mCherry co-culture, imaging cell counts, at 1 µM; for red/green cell ratio (normalised): actives lie on both sides, counts scaled to control wells, 1 = unselective
[13] = MELAS cybrid and Rieske KO viability enhancers – cell-based, MELAS cybrids, Rieske KO mouse fibroblasts, CellTiter-Glo, primary screen (AID 1508586;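 active = mean z-score across replicates of 1.96 or higher in either the MELAS or the Rieske mutant cell line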;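 also: z relative to plate mean and SD of compound and empty wells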); details: low glucose
[14] = stronger effect = lower value, cell number ratio, induced over uninduced
[15] = measured here: relative caspase fold change +Dox/-Dox
[16] = measured here: total cells with miR-34 induction, stronger effect = lower value
[17] = measured here: total cells without miR-34 induction
[18] = measured here: epithelial PC-3E GFP cell survival
[19] = measured here: mesenchymal TEM4-18 mCherry cell survival
[20] = MELAS cybrid survival, CellTiter-Glo 48 h, stronger effect = higher value
[21] = Rieske KO mouse fibroblast survival, CellTiter-Glo 72 h

6-phosphogluconate dehydrogenase, decarboxylating (Homo sapiens), sequence (P52209 whole entry, looked up): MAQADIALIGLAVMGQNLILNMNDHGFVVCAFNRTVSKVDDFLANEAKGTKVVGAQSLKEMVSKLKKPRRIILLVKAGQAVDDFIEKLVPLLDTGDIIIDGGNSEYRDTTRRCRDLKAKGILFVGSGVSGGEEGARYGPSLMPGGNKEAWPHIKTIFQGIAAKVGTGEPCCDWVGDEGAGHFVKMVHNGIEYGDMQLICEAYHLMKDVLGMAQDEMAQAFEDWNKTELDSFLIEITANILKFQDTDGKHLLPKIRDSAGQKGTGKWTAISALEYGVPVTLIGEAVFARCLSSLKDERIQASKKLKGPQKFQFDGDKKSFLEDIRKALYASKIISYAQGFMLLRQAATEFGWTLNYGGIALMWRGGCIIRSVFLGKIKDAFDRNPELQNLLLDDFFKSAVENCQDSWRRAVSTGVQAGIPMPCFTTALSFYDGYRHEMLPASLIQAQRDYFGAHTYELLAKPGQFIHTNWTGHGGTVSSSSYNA
Mitogen-activated protein kinase 7 (Homo sapiens), sequence (Q13164 whole entry, looked up, the tested form may be a part): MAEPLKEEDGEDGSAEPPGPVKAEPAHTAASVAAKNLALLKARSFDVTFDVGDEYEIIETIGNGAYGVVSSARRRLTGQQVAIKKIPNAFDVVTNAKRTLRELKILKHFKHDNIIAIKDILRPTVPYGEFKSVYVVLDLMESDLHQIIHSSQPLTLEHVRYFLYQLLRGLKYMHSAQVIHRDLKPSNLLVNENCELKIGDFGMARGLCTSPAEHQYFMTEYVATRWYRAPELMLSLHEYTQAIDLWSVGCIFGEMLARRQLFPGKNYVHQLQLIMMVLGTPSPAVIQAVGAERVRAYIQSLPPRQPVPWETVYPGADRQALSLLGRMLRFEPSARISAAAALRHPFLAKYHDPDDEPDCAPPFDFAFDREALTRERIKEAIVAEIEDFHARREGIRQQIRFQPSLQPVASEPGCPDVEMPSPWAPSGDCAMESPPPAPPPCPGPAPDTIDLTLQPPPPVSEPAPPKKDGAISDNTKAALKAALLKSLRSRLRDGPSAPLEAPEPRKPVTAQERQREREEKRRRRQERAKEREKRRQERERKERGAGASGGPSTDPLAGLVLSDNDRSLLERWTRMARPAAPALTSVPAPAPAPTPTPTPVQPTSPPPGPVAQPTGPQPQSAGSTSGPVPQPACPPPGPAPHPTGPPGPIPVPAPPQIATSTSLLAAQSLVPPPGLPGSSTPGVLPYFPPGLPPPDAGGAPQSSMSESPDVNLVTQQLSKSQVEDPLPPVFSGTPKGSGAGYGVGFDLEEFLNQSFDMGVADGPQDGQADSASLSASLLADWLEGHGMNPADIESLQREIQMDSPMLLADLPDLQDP
Calcium-activated potassium channel subunit alpha-1 (Homo sapiens) + Leucine-rich repeat-containing protein 26 (Homo sapiens), sequence (Q2I0M4 whole entry, looked up, one chain of several): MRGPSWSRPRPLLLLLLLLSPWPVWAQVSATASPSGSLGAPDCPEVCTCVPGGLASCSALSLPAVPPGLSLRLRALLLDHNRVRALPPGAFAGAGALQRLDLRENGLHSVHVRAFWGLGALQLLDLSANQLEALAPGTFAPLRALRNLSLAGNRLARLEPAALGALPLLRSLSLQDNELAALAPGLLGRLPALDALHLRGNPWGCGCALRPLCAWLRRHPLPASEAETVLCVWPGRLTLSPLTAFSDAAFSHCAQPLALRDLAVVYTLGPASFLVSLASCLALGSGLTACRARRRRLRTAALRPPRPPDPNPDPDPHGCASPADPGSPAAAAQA

CC(=O)O[C@]1(C(C)=O)CC[C@H]2[C@@H]3C[C@H](C)C4=CC(=O)CC[C@]4(C)[C@H]3CC[C@@]21C
77.3%: viability [1]
1.75: fold change [8, 15]
inactive: parasite load remaining [1] 22.6% | fluorescence ratio [2] 0.99 | inhibition [3] -0.45% | inhibition [4] -0.48% | fluorescence ratio [5] 0.97 | inhibition [6] 2.85% | mean signal [7] 251 | fold change [8, 14] 0.928 | luciferase signal [9] 68 AU | z-score [10] -1.19 | log fold change Tl+ flux (F380Y) -0.0294 | log fold change Tl+ flux (F380Y/beta1) 0.0192 | log fold change Tl+ flux (F380Y/beta2Delta) -0.0667 | log fold change Tl+ flux [11] -0.0359 | log fold change Tl+ flux (R275C) -0.0267 | log fold change Tl+ flux (R275C/beta1) 0.0157 | log fold change Tl+ flux (R275C/beta2Delta) 0.0115
8130: cell count [8, 17]
7550: cell count [8, 16]

C=CC1=C(C(=O)O)N2C(=O)[C@@H](NC(=O)/C(=N\O)c3csc(N)n3)[C@H]2SC1 (stereo in doubt)
0.89: normalised cell number [12, 18]
87.7% and 99.2%: viability [1]
13600: cell count [8, 17]
12500: cell count [8, 16]
1.04: normalised cell number [12, 19]
4.11: fold change [8, 15]
inactive: parasite load remaining [1] 166% and 48.1% | inhibition [6] -2.05% | mean signal [7] 293 | red/green cell ratio (normalised) [12] 1.17 | fold change [8, 14] 0.92 | z-score [13, 20] -0.152 | luciferase signal [9] 264 AU
-0.423: z-score [13, 21]

CCCC1O[C@@H]2C[C@H]3[C@@H]4CCC5=CC(=O)C=C[C@]5(C)[C@H]4[C@@H](O)C[C@]3(C)[C@]2(C(=O)CO)O1 (stereo partly specified)
inactive: parasite load remaining [1] 14% and 67.2% and 78.7% | fluorescence ratio [2] 1.05 | inhibition [3] -1.36% | inhibition [4] 1.05% | fluorescence ratio [5] 0.99 | inhibition [6] -12.1% | z-score [13, 20] -0.382 | luciferase signal [9] 96 AU | log fold change Tl+ flux [11] 0.0553 | log fold change Tl+ flux (R275C) 0.0776
active: log fold change Tl+ flux (F380Y) 0.198 | log fold change Tl+ flux (F380Y/beta1) 0.126 | log fold change Tl+ flux (F380Y/beta2Delta) 0.159 | log fold change Tl+ flux (R275C/beta1) 0.133 | log fold change Tl+ flux (R275C/beta2Delta) 0.115
-0.0716: z-score [13, 21]
116% and 115% and 75.3%: viability [1]

CC1(C)SC2C(NC(=O)COc3ccccc3)C(=O)N2C1C(=O)O (stereo unspecified)
active: fluorescence ratio [2] 0.71
94.2%: viability [1]
11100: cell count [8, 17]
inactive: parasite load remaining [1] 83.2% | inhibition [3] -3.18% | inhibition [4] -5.05% | fluorescence ratio [5] 1.01 | inhibition [6] 3.81% | mean signal [7] 260 | fold change [8, 14] 0.993 | z-score [10] 1.5 | log fold change Tl+ flux (F380Y) -0.00633 | log fold change Tl+ flux (F380Y/beta1) 0.027 | log fold change Tl+ flux (F380Y/beta2Delta) 0.0322 | log fold change Tl+ flux [11] -0.0109 | log fold change Tl+ flux (R275C) 0.00635 | log fold change Tl+ flux (R275C/beta1) 0.0123 | log fold change Tl+ flux (R275C/beta2Delta) -0.0109
11000: cell count [8, 16]
1.37: fold change [8, 15]

Cc1cc(=O)oc2cc(O)cc(O)c12
1.18: normalised cell number [12, 18]
0.94: normalised cell number [12, 19]
inactive: inhibition [6] 3.6% | red/green cell ratio (normalised) [12] 0.8

COc1ccc(-c2oc3c(CC=C(C)C)c(O[C@@H]4O[C@H](CO)[C@@H](O)[C@H](O)[C@H]4O)cc(O)c3c(=O)c2O[C@@H]2O[C@@H](C)[C@H](O)[C@@H](O)[C@H]2O)cc1
inactive: parasite load remaining [1] 70.8% | fluorescence ratio [2] 1 | inhibition [3] -9.9% | inhibition [4] -2.41% | fluorescence ratio [5] 0.98 | inhibition [6] 4.03% | mean signal [7] 233 | red/green cell ratio (normalised) [12] 1.12 | luciferase signal [9] 48 AU | log fold change Tl+ flux (F380Y) 0.00269 | log fold change Tl+ flux (F380Y/beta1) 0.00909 | log fold change Tl+ flux (F380Y/beta2Delta) -0.0493 | log fold change Tl+ flux [11] -0.0341 | log fold change Tl+ flux (R275C) -0.04 | log fold change Tl+ flux (R275C/beta1) 0.009 | log fold change Tl+ flux (R275C/beta2Delta) -0.0522
1.13: normalised cell number [12, 19]
68.9%: viability [1]
1.01: normalised cell number [12, 18]

CN=C(N)NCCC[C@H](N)C(=O)O
72.8%: viability [1]
9600 and 8960: cell count [8, 17]
0.95: normalised cell number [12, 19]
0.78: normalised cell number [12, 18]
inactive: parasite load remaining [1] 97.7% | fluorescence ratio [2] 0.99 | inhibition [3] -3.56% | inhibition [4] -2.41% | fluorescence ratio [5] 0.93 | inhibition [6] 3.01% and 12.6% | mean signal [7] 269 | red/green cell ratio (normalised) [12] 1.23 | fold change [8, 14] 0.994 and 0.867 | z-score [10] 0.22
9540 and 7760: cell count [8, 16]
0.824 and 0.665: fold change [8, 15]

OC[C@H]1O[C@@H](Oc2cc(O)cc(/C=C/c3ccc(O)cc3)c2)[C@H](O)[C@@H](O)[C@@H]1O
78.3%: viability [1]
inactive: parasite load remaining [1] 100% | fluorescence ratio [2] 1 | inhibition [3] 3.56% | inhibition [4] 10.7% | fluorescence ratio [5] 0.98 | inhibition [6] 15% | mean signal [7] 254 | log fold change Tl+ flux (F380Y) 0.0295 | log fold change Tl+ flux (F380Y/beta1) -0.0141 | log fold change Tl+ flux (F380Y/beta2Delta) -0.0576 | log fold change Tl+ flux [11] -0.0684 | log fold change Tl+ flux (R275C) -0.101 | log fold change Tl+ flux (R275C/beta1) -0.0629 | log fold change Tl+ flux (R275C/beta2Delta) -0.0169

Reference: PubChem BioAssay
